In PubChem BioAssay:
Values without a mark were called inactive. Active and inactive are the calls of the source.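 How the source made its calls: active means inhibition above 50%; inactive means the rest.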

Assay: HepG2 cytotoxicity, primary screen, cytotoxicity control for P. falciparum antimalarial project, cell-based, ATP luminescence (AID 2303);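 further: 0% = DMSO wells and 100% = digitonin-killed cells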
Conditions: HepG2 viability, 24-48 h, at 10 µM, hits give high values
With Cc1cccc2[nH]c(-c3cccc(-c4cccc(CN5CCN(c6ccc(C#N)cn6)CC5)c4)c3)nc12 the inhibition was 11%. In the case of C[C@H](Cc1ccc(OCCCCCCOc2ccc(C[C@@H](C)NC[C@H](O)c3cccc(Cl)c3)cc2)cc1)NC[C@H](O)c1cccc(Cl)c1, the inhibition is reported as 99% (active). Molecule COc1ccc(-n2ccnc2SCC(=O)Nc2cc(Cl)ccc2OC)c(OC)c1 has an inhibition of -3%. For COc1ccccc1C1CCN(CCCCNC(=O)c2ccc(NC(=O)c3ccc(Cl)cc3)cc2)CC1, the inhibition was 21%. Molecule COc1ccccc1CNc1ncc(-c2ccsc2)c(-c2nccs2)n1 has an inhibition of 14%. For COc1ccc2c(NN=Cc3ccc(N(C)C)cc3)ccnc2c1, the inhibition was 12%. Work on NC1CCCN(Cc2cccc(-c3ccc(-c4nc5ccccc5[nH]4)s3)c2)C1 (stereo not given) yielded an inhibition of 21%. With COc1cc2c(cc1C(F)(F)F)N(C(=O)Nc1cc(OC(F)(F)F)cc(-c3cccnc3)c1)CC2 the inhibition was 55% (active). Work on O=C(Cc1cnc[nH]1)Nc1ccc(-c2cccc(-c3nc4ccc(C(F)(F)F)cc4[nH]3)c2)cc1 yielded an inhibition of 20%. In the case of CCCOc1ccc(CCCON2C(N)=NC(N)=NC2(C)C)cc1, the inhibition is reported as 65% (active). For CC(C)(C)NCCN(Cc1ccc(-c2ccc(C(F)(F)F)cc2)cc1)C(=O)Cn1c(CCc2cccc(F)c2F)nc(=O)c2ccccc21, the inhibition was 46%. CC1(C)N=C(N)N=C(N)N1OCCNCc1ccc(Cl)cc1 showed an inhibition of 5%. For Cc1ccc(C2=NNC3(S2)C(=O)Nc2ccc(C)cc23)cc1 (stereo not given), the inhibition was 35%. CCc1ccc(N2C(=O)C3C(Cc4ccc(OC(C)(C)C)cc4)NC4(C(=O)N(Cc5ccccc5)c5ccc(F)cc54)C3C2=O)cc1 (stereo not given) gave an inhibition of 9%. Molecule CCNc1cc(C(=O)N[C@@H](Cc2ccc(Cl)cc2)[C@H](O)CNC2CCCCC2)cc(N2CCCCS2(=O)=O)c1 has an inhibition of 6%. For CC(C)[C@H](NC(=O)NC1CCC(CCN2[C@@H]3CC[C@H]2CC(OC(=O)C(CO)c2ccccc2)C3)CC1)C(O)(c1ccccc1)c1ccccc1 (stereo not given in full), the inhibition was 17%. Work on CC(C)N1CCC(N(Cc2ccc(-c3ccc(C(F)(F)F)cc3)cc2)C(=O)Cn2c(CCc3cccc(F)c3F)cc(=O)c3c2CCC3)CC1 yielded an inhibition of 30%. For c1ccc(Nc2nc(-c3ccccn3)cs2)nc1, the inhibition was 45%. With CCOC(=O)NC1=NC(C)(C)N(OCc2ccc(Cl)c(Cl)c2)C(N)=N1 the inhibition was 66% (active). Molecule CCn1c(SCC(=O)Nc2cc(C(F)(F)F)ccc2Cl)nc2ccccc2c1=O has an inhibition of 8%. COc1cc(NC(=O)/C=C/c2cccc3ccoc23)ccc1OCCN(C(C)C)C(C)C showed an inhibition of 22%. COc1ccc(OCCCN2CCN(CC(c3ccc(F)cc3)N3CCN(C(C)C)CC3)CC2)c2ccccc12 (stereo not given) gave an inhibition of 30%. Molecule Cc1cccc(Nc2nccc(NCC(O)c3cccc(C(F)(F)F)c3)n2)c1 (stereo not given) has an inhibition of 25%. For Cc1cccc2[nH]c(-c3ccc(-c4ccc(NC(=O)C(=O)c5cccn5C)cc4)cc3)nc12, the inhibition was 40%. Molecule CC(C)NCc1ccc(-c2cccc(-c3nc4ccccc4[nH]3)c2)cc1 has an inhibition of 21%. With Cc1cccc2[nH]c(-c3ccc(-c4cccc(CN5CCN(c6ccncc6)CC5)c4)cc3)nc12 the inhibition was 50% (active). Molecule CC(C)CN1CCCN(Cc2cccc(NC(=O)c3cc4ccccc4s3)c2)CC1 has an inhibition of 5%. Work on Cc1cc(NCCCCCCN)nc(Nc2ccc(Cl)cc2)n1 yielded an inhibition of 25%. CCCCCCCN1CC[C@@H](CCCc2ccnc3ccc(OCCCCN=C(N)NO)cc23)[C@@H](CC)C1 gave an inhibition of 27%. For COc1cc(CCN(C)Cc2ccc(OC)c(OC)c2)ccc1NC(=O)c1cccc2c(=O)c3cccc(F)c3[nH]c12, the inhibition was 14%. COc1ccc2nccc([C@@H](O)CN3CCC(NC[C@H](Cc4ccccc4)NC(=O)OC(C)(C)C)CC3)c2c1 showed an inhibition of 18%. Molecule CC(=O)NCCNc1nccc(N2CCc3ncnc(Nc4ccc(OCc5cccc(F)c5)c(Cl)c4)c3C2)n1 has an inhibition of 10%. Cc1cc(N)c2cc(NC(=O)CCC(=O)Nc3ccc4nc(C)cc(N)c4c3)ccc2n1 showed an inhibition of -2%. With COc1cc(CNCCC(C)C)ccc1OCc1cccc(COc2ccc(CNCCC(C)C)cc2OC)c1 the inhibition was 97% (active). In the case of O=C(/C=C/c1ccc(Cl)c(Cl)c1)NCCCCCCN1CCCN(C(=O)Nc2ccc(C(F)(F)F)cc2)CC1, the inhibition is reported as 47%. With CN1CCN(CCCN(Cc2ccc(-c3ccc(CNCc4ccc5c(c4)OCO5)cc3)cc2)C(=O)Nc2ccccc2)CC1 the inhibition was 36%. In the case of O=[N+]([O-])c1cccc(Nc2nccc(-c3cnn4ncccc34)n2)c1, the inhibition is reported as 33%. COc1ccc(C(=O)N[C@@H](CC(C)C)C(=O)N[C@H](/C=N/NC(=O)c2ccccc2)CCc2ccccc2)cc1OCCN1CCOCC1 gave an inhibition of 2%. CC(C)CCNCc1c(O)ccc2ccccc12 showed an inhibition of 9%. For Cc1ccc(/C=C/C(=O)N2CCC(CCN3CCC(c4c[nH]c5ccccc45)CC3)CC2)cc1C, the inhibition was 50% (active).
